We go through 58 compounds from PubChem BioAssay (Tox21).

SMILES strings stand for the structures. Records with an inconclusive call do not appear. Unmarked numbers belong to inactive results. The source made the active and inactive calls. Calls follow the shape of the dose curve; as a rule, active = well fitted cell-killing curve with a large enough effect in the repeat runs; inconclusive = weak or mixed curves, or effect the other way; inactive = flat fitted curve, though single readings scatter.

Assay [1] in a line: cAMP Responsive Elements (CRE) small molecule antagonists, cell-based qHTS assay: qHTS cell viability counter screen (AID 2060913). Also: nearly all actives have a fitted effect of over 40% in size. Summed up: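 Steps: cells plated and held 18 hrs at 37 C/5% CO2; compounds and NKH477 (0.25 uM final) added; 3 hrs incubation; reporter substrate read; CellTiter-Glo added to measure cytotoxicity by luminescence.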
In general terms: qHTS replaces the single test concentration by a dilution series.

The nature of assay [2]: cAMP Responsive Elements (CRE) small molecule agonists, cell-based qHTS assay: qHTS cell viability counter screen (AID 2060914). Also: nearly all actives have a fitted effect of over 50% in size. Summed up:
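Cytotoxicity was measured as ATP luminescence (CellTiter-Glo, 30 min at room temperature) in the same wells as the CRE-bla FRET read-out. HEK293T CRE-bla cells had 3 h compound exposure at 37C/5% CO2.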
Potency is read from the fitted curve at half-maximal effect.

Regarding `COc1ccccc1OCC1CNC(=O)O1` (stereo unspecified), the Potency entry in assay [1] and in assay [2] was “inactive” each time.
On to `c1ccc2cc(Nc3ccc(Nc4ccc5ccccc5c4)cc3)ccc2c1`, for which the Potency result in assay [1] and in assay [2] was “inactive” in each case.
Turning to `COC(=O)Nc1nc2ccc(C(=O)C3CC3)cc2[nH]1`, the Potency entry in assay [1] and in assay [2] was “inactive” in each case.
Consider `Nc1ccc(O)c(C(=O)O)c1`, for which the Potency result in assay [1] and in assay [2] was “inactive” each time.
In the case of `CC1C(C)(C)C2=C(C(=O)CCC2)C1(C)C` (stereo unspecified), the Potency entry in assay [1] and in assay [2] was “inactive” throughout.
As for `CCCCCC/C=C/C(=O)OC`, the Potency result in assay [1] and in assay [2] was “inactive” in each case.
On to `C[C@@H](O)[C@H]1C(=O)N2C(C(=O)O)=C(S[C@@H]3CN[C@H](C(=O)N(C)C)C3)[C@H](C)[C@H]12`, for which the Potency result in assay [1] and in assay [2] was “inactive” in each case.
With `O=C1c2ccccc2CCc2ccccc21`, the Potency result in assay [1] and in assay [2] was “inactive” throughout.
With `CCCCCCCCCCCCc1ccccc1`, the Potency result in assay [1] and in assay [2] was “inactive” in each case.
Regarding `Cc1nc([N+](=O)[O-])cn1-c1ccc([N+](=O)[O-])cc1`, the Potency entry in assay [1] and in assay [2] was “inactive” each time.
On to `CC(C)(O)C(=O)c1ccccc1`, for which the Potency result in assay [1] and in assay [2] was “inactive” in each case.
Turning to `CC(C)C1=CC2=CC[C@@H]3[C@](C)(CCC[C@@]3(C)C(=O)O)[C@H]2CC1`, the Potency entry in assay [1] and in assay [2] was “inactive” throughout.
`CCCCOCCOC(=O)COc1nc(Cl)c(Cl)cc1Cl`: the Potency entry in assay [1] and in assay [2] was “inactive” in each case.
As to `CCn1c2ccccc2c2cc(N)ccc21`, the Potency entry in assay [1] and in assay [2] was “inactive” each time.
As to `c1ccc2c(c1)[nH]c1ccccc12`, the Potency entry in assay [1] and in assay [2] was “inactive” throughout.
Consider `CN(C)C(=O)Nc1ccc(Cl)c(Cl)c1`, for which the Potency entry in assay [1] and in assay [2] was “inactive” throughout.
For the compound `OCCOc1ccc(OCCO)cc1`, the Potency entry in assay [1] and in assay [2] was “inactive” each time.
Take `Oc1cccc2[nH]ccc12`: the Potency entry in assay [1] and in assay [2] was “inactive” throughout.
Turning to `FC(F)(F)C(F)(F)C(F)(F)C(F)(F)C(F)(F)C(F)(F)C(F)(F)C(F)(F)Br`, the Potency entry in assay [1] and in assay [2] was “inactive” in each case.
For `CCCOC(C)=O`, the Potency result in assay [1] and in assay [2] was “inactive” each time.
On to `CC(=O)CC(=O)Nc1ccc2[nH]c(=O)[nH]c2c1`, for which the Potency entry in assay [1] and in assay [2] was “inactive” in each case.
Turning to `CCCCCCCCCCCCCC(=O)OC(C)C`, the Potency entry in assay [1] and in assay [2] was “inactive” throughout.
Turning to `CN(C)c1cccc(O)c1`, the Potency entry in assay [1] and in assay [2] was “inactive” throughout.
For `O=C(COCCOCCOCC(=O)Nc1c(I)cc(I)c(C(=O)O)c1I)Nc1c(I)cc(I)c(C(=O)O)c1I`, the Potency result in assay [1] and in assay [2] was “inactive” each time.
For the compound `C[C@@H](c1ncncc1F)C(O)(Cn1cncn1)c1ccc(F)cc1F` (stereo partly specified), the Potency result in assay [1] and in assay [2] was “inactive” throughout.
`Cc1onc(-c2ccccc2)c1C(=O)Cl`: the Potency result in assay [1] and in assay [2] was “inactive” in each case.
In the case of `Cn1c(=O)c2c(ncn2CC(=O)O)n(C)c1=O`, the Potency result in assay [1] and in assay [2] was “inactive” throughout.
In the case of `Nc1ccc(F)c([N+](=O)[O-])c1`, the Potency result in assay [1] and in assay [2] was “inactive” each time.
`CCCCOCCOC(=O)c1ccccc1C(=O)OCCOCCCC`: the Potency entry in assay [1] and in assay [2] was “inactive” each time.
Consider `COc1cc(C)ccc1C(C)C`, for which the Potency result in assay [1] and in assay [2] was “inactive” throughout.
As to `NCc1ccco1`, the Potency entry in assay [1] and in assay [2] was “inactive” throughout.
As for `NC(=O)C(=O)N/N=C/c1ccc([N+](=O)[O-])o1`, the Potency entry in assay [1] and in assay [2] was “inactive” each time.
As to `CC(CCC(=O)O)(c1ccc(O)cc1)c1ccc(O)cc1`, the Potency result in assay [1] and in assay [2] was “inactive” in each case.
With `CC(=O)OC(C)(C)C1CC=C(C)CC1` (stereo unspecified), the Potency entry in assay [1] and in assay [2] was “inactive” each time.
On to `N=C(N)c1ccc2cc(OC(=O)c3ccc(N=C(N)N)cc3)ccc2c1`, for which the Potency entry in assay [1] and in assay [2] was “inactive” in each case.
As to `CCCCCCCO`, the Potency entry in assay [1] and in assay [2] was “inactive” each time.
With `c1ccc(Sc2ccccc2)cc1`, the Potency entry in assay [1] and in assay [2] was “inactive” throughout.
Consider `c1cnc2c(c1)ccc1cccnc12`, for which the Potency result in assay [1] and in assay [2] was “inactive” each time.
With `CC(C)(C)C(=O)OCOC(=O)C1N2C(=O)CC2S(=O)(=O)C1(C)C` (stereo unspecified), the Potency result in assay [1] and in assay [2] was “inactive” in each case.
Regarding `CCOCCOCC`, the Potency result in assay [1] and in assay [2] was “inactive” throughout.
As for `NCCS(=O)(=O)O`, the Potency entry in assay [1] and in assay [2] was “inactive” in each case.
Consider `CC(Cc1ccccc1)(NC(=O)CN)c1ccccc1` (stereo unspecified), for which the Potency entry in assay [1] and in assay [2] was “inactive” throughout.
On to `O=S1(=O)CC(Cl)(Cl)C(Cl)(Cl)C1`, for which the Potency in assay [1] is 15.4 µM (active); in assay [2], 34.4 µM (active).
Turning to `C=C(C)C(=O)OCCCCCCCCCCOC(=O)C(=C)C`, the Potency result in assay [1] and in assay [2] was “inactive” each time.
On to `O=C1CC2(CCCC2)CC(=O)N1CCCCN1CCN(c2ncccn2)CC1`, for which the Potency entry in assay [1] and in assay [2] was “inactive” each time.
Consider `OCCCc1ccccc1`, for which the Potency result in assay [1] and in assay [2] was “inactive” throughout.
On to `Cc1ccc2cccnc2c1`, for which the Potency result in assay [1] and in assay [2] was “inactive” each time.
As to `NCCCN1CCOCC1`, the Potency result in assay [1] and in assay [2] was “inactive” in each case.
In the case of `C1CCCNCCC1`, the Potency result in assay [1] and in assay [2] was “inactive” each time.
Consider `Cc1cc(O)c(Cl)c(C)c1Cl`, for which the Potency entry in assay [1] and in assay [2] was “inactive” throughout.
As to `CN(C)CCC[C@@]1(c2ccc(F)cc2)OCc2cc(C#N)ccc21`, the Potency entry in assay [1] and in assay [2] was “inactive” throughout.
As for `CCC(O)CO` (stereo unspecified), the Potency result in assay [1] and in assay [2] was “inactive” each time.
Regarding `Cc1cc(NC(=O)C2=C(O)c3ccccc3S(=O)(=O)N2C)no1`, the Potency entry in assay [1] and in assay [2] was “inactive” in each case.
Regarding `CC(C)=CC(=O)C=C(C)C`, the Potency result in assay [1] and in assay [2] was “inactive” throughout.
For `COc1ccc(-c2ccc3cc(C(=O)O)ccc3c2)cc1C12CC3CC(CC(C3)C1)C2`, the Potency entry in assay [1] and in assay [2] was “inactive” in each case.
On to `CCNCCO`, for which the Potency entry in assay [1] and in assay [2] was “inactive” each time.
`CCN1CCN(C(=O)N[C@@H](C(=O)N[C@@H]2C(=O)N3[C@@H]2SC(C)(C)[C@H]3C(=O)O)c2ccccc2)C(=O)C1=O`: the Potency entry in assay [1] and in assay [2] was “inactive” throughout.
For the compound `CN(C)CCOc1ccccc1Cc1ccccc1`, the Potency result in assay [1] and in assay [2] was “inactive” each time.
